Records with an inconclusive call do not appear. The source made the active and inactive calls. How the source made its calls, unless noted: active means hit-call score of the fitted dose curve at least 0.9, where 1 is the maximum; inactive means score below 0.9.
Columns and labels:
[1] = target: human RAR-related Orphan Receptor gamma (RORg), RORC (gene 6097) (UniProt P51449); experiment: ATG_RORg_TRANS: Attagene TRANS-FACTORIAL HepG2 Assay for human RAR-related Orphan Receptor gamma (RORg) (AID 2283011; active means hit-call score of the fitted dose curve at least 0.9, where 1 is the maximum)
Summary of the method: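 First, HepG2 liver cells were transfected with GAL4-UAS-driven reporter constructs and the RORg-Gal4 fusion. Next, they were treated with chemical for 24 h. Finally, reporter mRNA was quantified by RT-PCR and capillary electrophoresis, with upward activity fitted against DMSO.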

[2] = target: Retinoic acid receptor RXR-alpha (Homo sapiens) (UniProt P19793); experiment: ATG_RXRa_TRANS: Attagene TRANS-FACTORIAL HepG2 Assay for human Retinoid X Receptor alpha (RXRa) (AID 2283012; active means hit-call score of the fitted dose curve at least 0.9, where 1 is the maximum)
Summary of the method: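 Chimeric NR-GAL4 trans-activation in HepG2, 24 h treatment; reporter transcripts quantified by fluorescence on capillary electrophoresis, analysed for upward change from DMSO.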

[3] = target: human Retinoid X Receptor beta (RXRb), RXRB (gene 6257) (UniProt P28702); experiment: ATG_RXRb_TRANS: Attagene TRANS-FACTORIAL HepG2 Assay for human Retinoid X Receptor beta (RXRb) (AID 2283013; active means hit-call score of the fitted dose curve at least 0.9, where 1 is the maximum)
Summary of the method: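 After a 24 h incubation with test chemical, transfected HepG2 cells carrying NR-Gal4 fusions and GAL4-UAS reporter transcription units yield RNA whose reporter cDNA is FAM-labelled, HpaI-cut and sized by capillary electrophoresis; increases over DMSO are scored.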

[4] = target: human Thyroid Receptor alpha (THRa1), THRA (gene 7067) (UniProt P10827); experiment: ATG_THRa1_TRANS: Attagene TRANS-FACTORIAL HepG2 Assay for human Thyroid Receptor alpha (THRa1) (AID 2283014; active means hit-call score of the fitted dose curve at least 0.9, where 1 is the maximum)
Summary of the method: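 Reporter transcript induction, read by capillary electrophoresis of 6-FAM-labelled RT-PCR products, reflects activity of a transfected THRa1-Gal4 fusion in HepG2 liver cells. Cells were dosed for 24 h; activity was fitted in the positive direction against DMSO.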

[5] = read-out: E-selectin (Homo sapiens) (UniProt P16581); experiment: BSK_3C_Eselectin: BioMAP Diversity Plus: 3C Assay for Eselectin Biomarker Activity (AID 2283015); conditions: primary human endothelial cells (HUVEC); actives raise or lower the signal
Summary of the method: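 ELISA read-out of E-selectin on endothelial monolayers after 24 h chemical treatment. Human umbilical vein primary cells served as the system, with DMSO defining baseline activity for bidirectional fitting.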

[6] = read-out: Interleukin-1 alpha (IL1a), IL1A (gene 3552); experiment: BSK_BE3C_IL1a: BioMAP Diversity Plus: BE3C Assay for Interleukin-1 alpha (IL1a) Biomarker Activity (AID 2283016); conditions: primary human bronchial epithelial cells; actives raise or lower the signal
Summary of the method: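 Measured in human lung primary bronchial epithelial cells: IL-1a by ELISA at 24 h after dosing, with bidirectional fitting against DMSO.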

[7] = read-out: Monocyte Chemoattractant Protein-1 (MCP1), CCL2 (gene 6347); experiment: BSK_3C_MCP1: BioMAP Diversity Plus: 3C Assay for Monocyte Chemoattractant Protein-1 (MCP1) Biomarker Activity (AID 2283017); conditions: primary human endothelial cells (HUVEC); actives raise or lower the signal
Summary of the method: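 ELISA read-out of MCP-1 from human umbilical vein endothelial cell cultures harvested 24 h post-dosing. Gain or loss of signal was fitted relative to DMSO.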

[8] = read-out: Monocyte Chemoattractant Protein-1 (MCP1), CCL2 (gene 6347); experiment: BSK_4H_MCP1: BioMAP Diversity Plus: 4H Assay for Monocyte Chemoattractant Protein-1 (MCP1) Biomarker Activity (AID 2283018); conditions: primary human endothelial cells (HUVEC); actives raise or lower the signal
Summary of the method: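 Primary human umbilical vein endothelium is exposed to chemical for 24 h before MCP-1 is assayed by ELISA. Concentration-response fitted bidirectionally relative to DMSO.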

[9] = read-out: Human Leukocyte Antigen - DR isotype (HLADR), HLA-DRA (gene 3122); experiment: BSK_3C_HLADR: BioMAP Diversity Plus: 3C Assay for Human Leukocyte Antigen - DR isotype (HLADR) Biomarker Activity (AID 2283019); conditions: primary human endothelial cells (HUVEC); actives raise or lower the signal
Summary of the method: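 ELISA readout of surface HLA-DR on human umbilical vein endothelium, taken 24 h after chemical treatment. Gain- and loss-of-signal were both fitted relative to DMSO.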

[10] = read-out: Interleukin-8 (IL8), CXCL8 (gene 3576); experiment: BSK_3C_IL8: BioMAP Diversity Plus: 3C Assay for Interleukin-8 (IL8) Biomarker Activity (AID 2283020); conditions: primary human endothelial cells (HUVEC); actives raise or lower the signal
Summary of the method: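 Using DMSO-treated wells as the baseline, bidirectional curve fitting was applied to ELISA-measured IL-8 from human umbilical vein endothelial cultures sampled 24 h after compound addition.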

[11] = read-out: Monokine induced gamma interferon (MIG), CXCL9 (gene 4283); experiment: BSK_3C_MIG: BioMAP Diversity Plus: 3C Assay for Monokine induced gamma interferon (MIG) Biomarker Activity (AID 2283021); conditions: primary human endothelial cells (HUVEC); actives raise or lower the signal;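 on AC50: MIG protein level measured by immunoassay in the treated endothelial cultures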
Summary of the method: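 ELISA-measured MIG in dosed HUVEC 3C cultures at 24 h, analysed by bidirectional fitting with DMSO defining baseline activity.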

[12] = target: human Vitamin D Receptor (VDR), VDR (gene 7421) (UniProt P11473); experiment: ATG_VDR_TRANS: Attagene TRANS-FACTORIAL HepG2 Assay for human Vitamin D Receptor (VDR) (AID 2283022; active means hit-call score of the fitted dose curve at least 0.9, where 1 is the maximum)
Summary of the method: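 Steps: transfect HepG2 with GAL4-UAS-driven reporter constructs; dose compounds 24 h; isolate RNA, reverse-transcribe, PCR-amplify with 6-FAM-labelled primer extension and HpaI digestion; quantify fragments by capillary electrophoresis relative to DMSO.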

[13] = BSK_3C_SRB: Viability Assessment in the BioMAP Diversity Plus: 3C Assay (AID 2283023); conditions: primary human endothelial cells (HUVEC);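 further: fitted both ways against DMSO so a hit may be signal rise or drop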
Summary of the method: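 Absorbance at 560 nm of sulforhodamine B-stained (0.1%) total protein served as a cytotoxicity readout in human umbilical vein endothelial cells, 24 h after chemical treatment. Signal was fitted bidirectionally relative to DMSO.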

[14] = read-out: Matrix Metallopeptidase 1 (MMP1), MMP1 (gene 4312); experiment: BSK_BE3C_MMP1: BioMAP Diversity Plus: BE3C Assay for Matrix Metallopeptidase 1 (MMP1) Biomarker Activity (AID 2283024); conditions: primary human bronchial epithelial cells; actives raise or lower the signal
Summary of the method: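 In this multiplexed primary-cell system, human bronchial epithelium received chemicals for 24 h before an ELISA for MMP1. Values reflect bidirectional fits normalised to the DMSO baseline.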

[15] = BSK_3C_Vis: BioMAP Diversity Plus: 3C Assay for Morphology Visualization (AID 2283025); conditions: primary human endothelial cells (HUVEC);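 further: fitted both ways so gain or loss versus DMSO counts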;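 on AC50: light microscopy image of cell morphology used as background control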
Summary of the method: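 Light-microscopy morphology readout, 24 h exposure, human primary umbilical vein endothelium; analysed relative to DMSO with bidirectional fitting.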

[16] = read-out: Pselectin, SELP (gene 6403); experiment: BSK_4H_Pselectin: BioMAP Diversity Plus: 4H Assay for Pselectin Biomarker Activity (AID 2283026); conditions: primary human endothelial cells (HUVEC); actives raise or lower the signal
Summary of the method: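 Bidirectional fits against DMSO gave the endpoint. Cells: primary human umbilical vein endothelium, chemical-treated for 24 h before ELISA detection of P-selectin.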

[17] = BSK_4H_SRB: Viability Assessment in the BioMAP Diversity Plus: 4H Assay (AID 2283027); conditions: primary human endothelial cells (HUVEC);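 further: cells exposed to compound for 24 h before staining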;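 on AC50: curves fitted both ways versus DMSO so AC50 may be loss or gain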
Summary of the method: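 Cytotoxicity read-out in primary human endothelial cells: after 24 h compound exposure, cells were TCA-fixed (10%), stained with 0.1% SRB and absorbance taken at 560 nm. Values fitted in both directions relative to DMSO.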

[18] = BSK_BE3C_SRB: Viability Assessment in the BioMAP Diversity Plus: BE3C Assay (AID 2283028); conditions: primary human bronchial epithelial cells;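 on AC50: fitted both ways so AC50 may mark signal gain or loss versus DMSO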
Summary of the method: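 Cells (human bronchial epithelial, primary) are treated with chemicals, and after 24 h the parallel cultures are fixed in 10% TCA. These are then stained with 0.1% SRB and read at 560 nm. Gain or loss of signal is fitted relative to DMSO.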

Measured: AC50

Chain of human RAR-related Orphan Receptor gamma (RORg), RORC (gene 6097) (P51449 whole entry, looked up, the tested form may be a part): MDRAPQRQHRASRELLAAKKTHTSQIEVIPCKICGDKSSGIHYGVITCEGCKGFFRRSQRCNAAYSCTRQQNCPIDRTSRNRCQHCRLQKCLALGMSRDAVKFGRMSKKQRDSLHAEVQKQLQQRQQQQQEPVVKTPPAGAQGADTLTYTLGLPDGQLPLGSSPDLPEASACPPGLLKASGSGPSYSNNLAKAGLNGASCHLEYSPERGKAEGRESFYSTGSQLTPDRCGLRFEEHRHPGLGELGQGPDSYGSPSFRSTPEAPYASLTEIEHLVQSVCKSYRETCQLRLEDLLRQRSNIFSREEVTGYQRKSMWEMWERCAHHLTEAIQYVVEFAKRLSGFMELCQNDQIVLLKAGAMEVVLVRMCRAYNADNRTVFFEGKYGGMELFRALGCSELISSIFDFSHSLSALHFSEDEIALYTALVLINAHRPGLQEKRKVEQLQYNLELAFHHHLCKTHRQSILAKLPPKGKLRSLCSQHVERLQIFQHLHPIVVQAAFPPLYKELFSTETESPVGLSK
Chain of E-selectin (Homo sapiens) (P16581 whole entry, looked up): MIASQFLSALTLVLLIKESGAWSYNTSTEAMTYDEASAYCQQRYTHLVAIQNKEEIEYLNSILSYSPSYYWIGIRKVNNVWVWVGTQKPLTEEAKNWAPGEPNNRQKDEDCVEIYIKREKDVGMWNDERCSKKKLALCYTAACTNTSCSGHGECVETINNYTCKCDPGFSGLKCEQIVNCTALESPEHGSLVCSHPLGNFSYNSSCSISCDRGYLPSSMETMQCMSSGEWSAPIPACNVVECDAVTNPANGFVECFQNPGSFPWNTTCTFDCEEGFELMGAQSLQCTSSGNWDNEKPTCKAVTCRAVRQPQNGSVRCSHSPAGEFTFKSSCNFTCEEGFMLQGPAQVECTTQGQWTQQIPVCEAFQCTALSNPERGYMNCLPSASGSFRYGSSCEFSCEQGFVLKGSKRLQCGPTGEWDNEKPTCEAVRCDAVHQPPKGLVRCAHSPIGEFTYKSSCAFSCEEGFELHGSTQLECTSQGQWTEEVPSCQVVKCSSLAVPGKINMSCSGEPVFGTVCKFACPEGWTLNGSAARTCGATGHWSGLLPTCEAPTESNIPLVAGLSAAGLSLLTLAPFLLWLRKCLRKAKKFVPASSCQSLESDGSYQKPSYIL
Chain of human Retinoid X Receptor beta (RXRb), RXRB (gene 6257) (P28702 whole entry, looked up, the tested form may be a part): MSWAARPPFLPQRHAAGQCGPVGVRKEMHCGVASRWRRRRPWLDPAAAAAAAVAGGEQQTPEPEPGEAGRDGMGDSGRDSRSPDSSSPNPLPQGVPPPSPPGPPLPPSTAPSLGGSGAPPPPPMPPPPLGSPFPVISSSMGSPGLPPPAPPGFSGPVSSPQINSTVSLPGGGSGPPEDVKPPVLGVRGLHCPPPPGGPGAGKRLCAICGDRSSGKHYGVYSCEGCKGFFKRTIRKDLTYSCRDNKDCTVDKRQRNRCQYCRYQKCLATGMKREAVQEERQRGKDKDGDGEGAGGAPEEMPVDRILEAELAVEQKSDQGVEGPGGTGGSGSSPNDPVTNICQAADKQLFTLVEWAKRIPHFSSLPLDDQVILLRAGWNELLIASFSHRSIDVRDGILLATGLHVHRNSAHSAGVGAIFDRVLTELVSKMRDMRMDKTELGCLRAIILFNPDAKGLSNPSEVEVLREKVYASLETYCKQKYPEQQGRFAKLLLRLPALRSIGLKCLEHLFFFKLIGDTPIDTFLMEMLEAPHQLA
Chain of Retinoic acid receptor RXR-alpha (Homo sapiens) (P19793 whole entry, looked up, the tested form may be a part): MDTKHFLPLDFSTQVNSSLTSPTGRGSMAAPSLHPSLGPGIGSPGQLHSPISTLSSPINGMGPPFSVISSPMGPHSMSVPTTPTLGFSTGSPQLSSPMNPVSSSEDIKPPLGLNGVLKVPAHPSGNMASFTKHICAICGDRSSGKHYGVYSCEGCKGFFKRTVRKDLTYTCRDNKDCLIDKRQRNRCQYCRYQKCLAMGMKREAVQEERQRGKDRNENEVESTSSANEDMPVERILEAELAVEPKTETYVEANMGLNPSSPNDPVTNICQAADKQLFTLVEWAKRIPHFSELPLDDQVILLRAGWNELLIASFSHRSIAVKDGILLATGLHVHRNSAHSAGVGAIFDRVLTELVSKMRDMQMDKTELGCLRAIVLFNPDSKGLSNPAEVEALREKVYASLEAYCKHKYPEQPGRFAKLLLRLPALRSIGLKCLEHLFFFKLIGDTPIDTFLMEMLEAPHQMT
Chain of human Thyroid Receptor alpha (THRa1), THRA (gene 7067) (P10827 whole entry, looked up, the tested form may be a part): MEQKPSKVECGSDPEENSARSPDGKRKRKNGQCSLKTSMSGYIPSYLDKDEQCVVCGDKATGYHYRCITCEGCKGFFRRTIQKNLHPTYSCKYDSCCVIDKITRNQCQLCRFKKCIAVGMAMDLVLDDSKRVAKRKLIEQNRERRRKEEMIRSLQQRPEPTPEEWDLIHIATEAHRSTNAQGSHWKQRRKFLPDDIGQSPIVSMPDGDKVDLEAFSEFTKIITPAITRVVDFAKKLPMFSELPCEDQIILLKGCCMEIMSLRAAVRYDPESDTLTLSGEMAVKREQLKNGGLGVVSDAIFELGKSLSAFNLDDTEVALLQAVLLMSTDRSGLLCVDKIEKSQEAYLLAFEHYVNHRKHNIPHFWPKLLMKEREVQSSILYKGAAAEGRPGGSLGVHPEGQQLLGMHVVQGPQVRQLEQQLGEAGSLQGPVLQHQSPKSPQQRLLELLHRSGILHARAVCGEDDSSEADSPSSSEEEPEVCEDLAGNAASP
Chain of human Vitamin D Receptor (VDR), VDR (gene 7421) (P11473 whole entry, looked up, the tested form may be a part): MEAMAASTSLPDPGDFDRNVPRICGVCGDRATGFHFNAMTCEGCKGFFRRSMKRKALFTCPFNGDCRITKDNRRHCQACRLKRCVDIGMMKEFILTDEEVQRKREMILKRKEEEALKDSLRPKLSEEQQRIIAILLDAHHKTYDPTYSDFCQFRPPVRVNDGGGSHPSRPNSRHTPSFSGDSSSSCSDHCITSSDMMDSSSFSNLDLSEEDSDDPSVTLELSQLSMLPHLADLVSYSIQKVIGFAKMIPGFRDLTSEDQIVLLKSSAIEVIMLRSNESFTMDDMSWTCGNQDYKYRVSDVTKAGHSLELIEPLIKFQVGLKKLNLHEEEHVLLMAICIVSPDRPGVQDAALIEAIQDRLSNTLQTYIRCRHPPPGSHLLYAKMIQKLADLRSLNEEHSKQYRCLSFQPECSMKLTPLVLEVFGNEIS

O=C(Nc1ccccc1)Nc1ccnc(Cl)c1
active: [7] 9.83 µM | [8] 20 µM | [9] 20 µM
inactive: all other assays above

CCCC1COC(Cn2cncn2)(c2ccc(Cl)cc2Cl)O1 (stereo unspecified)
inactive: all assays above

Fc1ccc(Oc2ccnc3cc(Cl)cc(Cl)c23)cc1
active: [5] 32.3 µM | [6] 30.7 µM | [7] 30.4 µM | [8] 22.1 µM | [9] 25.1 µM | [10] 31.5 µM | [11] 31.2 µM | [13] 22.9 µM | [14] 35.9 µM | [15] 29.4 µM | [16] 23 µM | [17] 30.8 µM | [18] 32.8 µM
inactive: [2] | [3] | [4]

CCOc1cc(Oc2ccc(C(F)(F)F)cc2Cl)ccc1[N+](=O)[O-]
active: [8] 11.5 µM | [9] 3.32 µM | [13] 14.1 µM | [14] 7.63 µM | [18] 6.77 µM
not listed: [2] | [3] | [12]
inactive: all other assays above

N#Cc1cc(Br)c(O)c(Br)c1
active: [8] 14.3 µM | [9] 28 µM | [13] 20 µM | [16] 16.5 µM | [17] 19 µM
not listed: [1] | [12]
inactive: all other assays above

CCOP(=S)(OCC)SCn1c(=O)oc2cc(Cl)ccc21
active: [13] 30.2 µM | [15] 39 µM | [16] 29.6 µM
not listed: [12]
inactive: all other assays above

N#CC(CCc1ccc(Cl)cc1)(Cn1cncn1)c1ccccc1 (stereo unspecified)
active: [13] 20 µM | [15] 39 µM | [18] 13.5 µM
not listed: [4] | [12]
inactive: all other assays above

Source: PubChem BioAssay (EPA / NIEHS)
